Screening results: PubChem BioAssay, several laboratories
In the library only some 2.3% were active in any assay of this set; here they are far more common.
BCLXL inh: Bcl-xL (human) inhibition; inhibition, % at 10.9 µM; AID 2129; GST-Bcl-xL / FITC-Bim BH3 peptide fluorescence polarization; 320,000 compounds, 0.7% hits;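 active = inhibition above the mean of all tested compounds plus 3 SD, cutoff set per campaign, cut at about 30% in these data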;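 also: 0% = DMSO wells and 100% = unlabeled Bim-BH3 peptide competitor; inhibitors lower millipolarization by displacing the labeled peptide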
Target sequence (Q07817 whole entry, looked up): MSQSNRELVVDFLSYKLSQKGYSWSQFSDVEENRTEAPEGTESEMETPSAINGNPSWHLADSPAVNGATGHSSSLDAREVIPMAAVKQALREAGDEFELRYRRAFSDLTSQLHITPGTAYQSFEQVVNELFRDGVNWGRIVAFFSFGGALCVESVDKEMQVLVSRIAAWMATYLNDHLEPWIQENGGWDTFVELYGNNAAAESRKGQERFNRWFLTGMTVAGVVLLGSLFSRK
Bim-Mcl-1: inhibitors of Bim-Mcl-1 interaction, human | inhibition, % at 10 µM | Bead-based flow cytometry, Bim peptide-Mcl-1 binding | 190,000 compounds, 0.1% hits | Q07820; in the data active = inhibition above about 40%;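 also: 0% = no compound tracer wells and 100% = peptide blocker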
Target sequence (Q07820 whole entry, looked up): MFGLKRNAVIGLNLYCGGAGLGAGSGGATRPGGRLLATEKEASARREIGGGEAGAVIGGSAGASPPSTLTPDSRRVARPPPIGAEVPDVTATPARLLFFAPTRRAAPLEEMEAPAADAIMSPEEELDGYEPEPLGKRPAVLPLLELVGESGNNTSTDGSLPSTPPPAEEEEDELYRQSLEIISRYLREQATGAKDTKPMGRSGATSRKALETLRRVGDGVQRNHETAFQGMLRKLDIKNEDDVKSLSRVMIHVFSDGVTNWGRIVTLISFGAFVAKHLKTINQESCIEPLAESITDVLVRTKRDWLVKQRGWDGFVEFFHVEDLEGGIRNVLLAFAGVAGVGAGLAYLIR
MCL1-BIM inh: disrupts human MCL1 binding to BIM-BH3 peptide; Q07820; GST-MCL1 / FITC-Bim-BH3 fluorescence polarization; inhibition, % at 10.9 µM; 320,000 compounds, 0.68% hits; AID 2057;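 active = inhibition above the mean inhibition of all tested compounds plus 3 SD, set per campaign, cut at about 40% in these data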;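 also: 0% = DMSO wells and 100% = unlabeled Bim-BH3 peptide control; higher means more loss of mP so more displacement of Bim peptide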
GLD-1 RNA inh: GLD-1-TGE RNA interaction inhibition (C. elegans); Q17339; purified GLD-1 + fluorescein TGE RNA, fluorescence polarization; inhibition, % at 5.96 µM; 320,000 compounds, 0.44% hits; AID 2280;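 active = percent inhibition above a per-plate cutoff, the plate mean of test compounds plus 3 SD, cut at about 30% in these data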;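 also: 0% = DMSO wells with GLD-1 and probe and 100% = wells lacking GLD-1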
Mcl1-Bid inh: disrupts binding of human Mcl-1 to Bid peptide; 220,000 compounds, 0.97% hits; inhibition, % at 21.7 µM; AID 1021; TR-FRET Mcl-1/Bid-Dy647 peptide binding, 1536-well; Q07820;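 active = compounds that cut the binding signal by more than half at the single screening dose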;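 also: His-tagged Mcl-1 with europium anti-His antibody binding Bid BH3 peptide; 0% = Mcl-1 plus peptide wells and 100% = peptide-only wells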
Mcl1-Noxa inh: Mcl-1/Noxa interaction inhibition. Q07820. 220,000 compounds, 1.5% hits. inhibition, % at 21.7 µM. AID 1022. TR-FRET Mcl-1/Noxa peptide binding, 2 h;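 active = compounds that cut the protein-peptide binding signal by more than 50% relative to plate controls in a single-dose test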;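 also: His-tagged Mcl-1 with rhodamine Noxa BH3 peptide and terbium anti-His antibody; 0% = Mcl-1 plus Noxa peptide wells and 100% = peptide-only wells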
An asterisk follows results filed as active; / = not tested or not shown.

SMILES	BCLXL inh	Bim-Mcl-1	MCL1-BIM inh	GLD-1 RNA inh	Mcl1-Bid inh	Mcl1-Noxa inh
Cc1cccc(-n2cnc3c(sc4nc(N5CCOCC5)c5c(c43)CCCC5)c2=O)c1	-2	/	-5	-9	8	0
Nc1ccc(NC(=O)c2ccccc2)c2c1C(=O)c1ccccc1C2=O	8	-1	17	8	54*	66*
CC(C)C(NS(=O)(=O)c1cccc(C(F)(F)F)c1)C(=O)NCc1cccs1 (stereo not drawn)	-1	/	-1	0	/	/
O=C(Nc1ccc2[nH]c3c(c2c1)CCCC3)c1ccco1	52*	0	40*	30	-16	11
Cc1sc2nc(CSCC(=O)NC3(C#N)CCCCC3)[nH]c(=O)c2c1C	-22	/	-28	-3	/	/
O=C(CCN1CCN(c2ccccc2)CC1)N/N=C/c1ccc(O)c(O)c1O	/	9	/	/	-84	77*
CC1C(=O)N2CCCc3cc(NC(=O)c4ccccc4F)cc1c32 (stereo not drawn)	10	/	12	-1	/	/
CCC(=O)N1CCN(CCN=CC2=C(O)CC(c3ccc(OC)cc3)CC2=O)CC1 (stereo not drawn)	-2	-3	-1	-3	-11	-4
COc1ccc(C)cc1NC(=O)c1sc2ncn(CC(=O)N3CCCCC3)c(=O)c2c1C	5	/	2	1	/	/
O=C(CCCOc1ccccc1)N1CCN(c2ccccc2)CC1	1	2	-4	2	59*	-13
COC(=O)c1ccc2c(=O)n(CCCCCC(=O)NCc3ccc4c(c3)OCO4)c(=O)[nH]c2c1	6	4	3	4	56*	-32
Cc1cccc(NC(=O)CSc2nnc(-c3ccco3)o2)c1C	5	-1	2	-3	-14	54*
O=C(c1cc(-c2ccco2)on1)N1CCc2ccccc2C1	2	-3	2	-1	15	69*
COc1ccc(OCCOCCN2CCc3ccccc3C2)cc1	2	4	-1	2	62*	15
CCC(C)NC(=O)CSc1nc2cc3c(cc2c(=O)n1Cc1ccco1)OCO3 (stereo not drawn)	/	1	/	/	54*	-27
O=C(CN1C(=O)NC2(CCCCCC2)C1=O)Nc1ccccc1[N+](=O)[O-]	/	/	/	-5	/	/
COc1ccc(CN2CCNC(=O)C2CC(=O)N(C)Cc2nonc2C)c(F)c1 (stereo not drawn)	7	/	14	1	/	/
COc1ccccc1N1CC(C(=O)Nc2ccc(N3CCOCC3)cc2)CC1=O (stereo not drawn)	-1	/	4	3	/	/
Oc1ccc(Br)cc1-c1cc(-c2ccc(Cl)cc2)n[nH]1	2	-2	9	-14	10	82*
O=C(c1cc(-c2ccccc2O)on1)N1CCc2ccccc2C1	5	3	4	9	-22	11
CCn1c(SCC(=O)Nc2ccc(-c3nc4ccc(C)cc4s3)cc2)nnc1-c1ccccc1	3	-5	-1	-2	66*	66*
Cc1ccc2[nH]c(CNC(=O)c3ccc(F)cc3)cc2c1	-4	/	-12	3	/	/
CSc1nc2ccc3nc(NC(=O)c4cccs4)sc3c2s1	5	-15	8	3	66*	30
CC(=O)n1cc(/C=N/NC(=O)c2ccc(Cl)cc2)c2ccccc21	10	/	5	-1	/	/
C=CCn1c(=N)n(CC(O)c2ccco2)c2ccccc21 (stereo not drawn)	34*	-5	31	15	-13	0
SMILES	BCLXL inh	Bim-Mcl-1	MCL1-BIM inh	GLD-1 RNA inh	Mcl1-Bid inh	Mcl1-Noxa inh
O=C1c2sc3nc4ccccc4n3c2C(=O)N1c1ccccc1Cl	4	-12	3	-2	-17	62*
N=c1cc(C2(O)CCCCC2)n2c(nc3ccccc32)s1	-2	2	2	-9	98*	0
COc1ccc(-n2nc(C)cc2N)cc1	1	-4	-1	3	-20	7
CCOc1cc(/C=N/NC(=O)c2ccc(-c3csc(Nc4ccc(C)cc4)n3)cc2)ccc1OCC(=O)O	/	1	/	/	-2	86*
CC(=O)c1ccc(-c2ccc(C(=O)NC3CC(C)(C)NC(C)(C)C3)o2)cc1	-2	/	-4	-1	/	/
Cc1oc2c(cc(NS(=O)(=O)c3ccc4c5c(cccc35)C(=O)N4)c3ccccc32)c1C(=O)OC(C)C	1	0	0	-2	10	49
CCOC(=O)C1=C(c2ccccc2)N=c2s/c(=C\c3cc(OC)c(OC)c(OC)c3)c(=O)n2C1c1cccs1 (stereo not drawn)	35*	2	27	4	-32	-23
O=c1oc2ccccc2nc1/C=C(O)/C=C/c1ccc(F)cc1	-14	-2	-34	-5	-48	22
O=C(O)c1cc(-c2ccc(/C=C3/SC(=S)N(Cc4ccccc4)C3=O)o2)ccc1Cl	/	16	/	/	101*	85*
Cc1ccc2nc3sc(C(=O)NCc4ccco4)c(N)c3cc2c1	17	-6	11	4	-49	42
CSc1nc(-c2ccc(C)cc2)[nH]c1S(=O)(=O)c1ccccc1	-16	2	-19	1	3	26
O=[N+]([O-])c1cc(Cl)cc(/C=N\Nc2ccccn2)c1O	4	0	14	1	73*	-11
O=S(=O)(NC1CC1)c1ccc(Cl)cc1F	2	/	0	3	/	/
Cc1ccc(C(=O)C(C)OC(=O)CCN=C2NS(=O)(=O)c3ccccc32)cc1 (stereo not drawn)	-6	/	-3	9	/	/
CCOc1ccc(OCCN(C)Cc2ccccc2)cc1	6	-5	10	4	59*	10
CCOC(=O)CSc1nc(N)c(C#N)c(-c2ccc(OCC)cc2)c1C#N	-3	-1	-2	-3	-24	-113
CCCc1nc2oc3cc(OC)ccc3c(=O)c2c(=O)n1CCc1ccccc1	1	/	5	-6	69*	7
O=C(NC1CCCCC1)C(c1cccs1)N(C(=O)C(F)(F)F)c1ccccc1 (stereo not drawn)	-2	-5	1	-1	9	2
CCOC(=O)Cc1csc(-n2sc3ccccc3c2=O)n1	-4	-5	6	-1	-43	68*
Cc1csc(NC(=O)c2ccc(S(=O)(=O)N3CCN(C)CC3)cc2)n1	0	/	7	7	/	/
COc1ccc(C(=O)COC(=O)CCNS(=O)(=O)c2ccccc2)c(OC)c1	2	/	-3	-1	/	/
CC(C)Cc1c2c([nH]c(=S)c1C#N)CCCC2	9	-10	2	3	-23	51*
CC1=CC(=C2C(=O)c3ccccc3C2=O)C=C(C)N1Cc1ccco1	8	4	14	-2	-18	64*
